Data from ChEMBL document CHEMBL4513216, “Probing the Open Global Health Chemical Diversity Library for Multistage-Active Starting Points for Next-Generation Antimalarials” (ACS Infect Dis, 2020).
The campaign covered roughly 68,000 compounds. About 2,700 (4%) showed an effect of 50% or more. The list comes from a sample in which strong results are over-represented; it also holds similar structures and randomly drawn compounds.

test system: Plasmodium berghei; experiment: Screen against P. berghei liver stage (PbLuc), transformed with Luciferase, at 2uM; format: functional, HepG2; details: tested at 2 uM

Structure (SMILES)	INHIBITION [%]
Cn1c2ccccc2c2ncn(CCN3CCOCC3)c(=O)c21	61.75
CC(C)NC(=O)CN1CCC(c2cccc(F)c2)C1 (configuration not stated)	28.33
Cc1ccsc1C(O)CNC(=O)Cc1ccc(F)cc1 (configuration not stated)	33.35
c1cnc(N2C[C@H]3CCN(Cc4ccncc4)C[C@H]3C2)nc1	-20.87
CCCNC(=O)c1cc2c(nc1O)CCC(C)C2 (configuration not stated)	44.39
CCCNC(=O)CNc1cc(C#N)ccc1OCC	-19.76
O=C(c1cnc(-c2cccs2)s1)N1CCCC(n2cccn2)C1 (configuration not stated)	42.18
CCCN1CCN(c2nc(N)nc3c2nc(C)n3C)CC1	9.85
CC(C)NC(=O)N1C[C@@H]2C[C@H](C(=O)N3CCCC3)[C@H](C1)O2	-17.24
Cc1ccc(C(=O)N2CCC3(CC2)CN(CCN(C)C)C(=O)O3)c(F)c1	57.34
COc1ccc(NC(=O)NCCCn2nc3ccccn3c2=O)cc1	-12.82
CCc1nccn1-c1cccc(C2CCN(C(=O)COC)CC2)n1	47.4
O=C(CCC(F)(F)F)N1CCCC2(CCC(=O)N(CC3CC3)C2)C1 (configuration not stated)	-6.04
Cc1ncc(CNC(C)(C)CO)c2cc(C(=O)c3ccc(Br)cc3)oc12	61.06
CC(C)NC(=O)N1CCCC2(CCCCN2)C1 (configuration not stated)	21.75
Cc1nc(CN2CCN(S(=O)(=O)N3CCOCC3)CC2)oc1C	-9.04
Cc1cccc(CN2C[C@@H]3CN(C(=O)C4CC=CC4)C[C@@H]3C2=O)n1	54.01
CN(C(=O)COCc1ccccc1)C1CCN(CC2CCOC2)CC1 (configuration not stated)	-11.88
Cc1ccccc1N1CC(C)N(C(=O)CCn2cccn2)CC1=O (configuration not stated)	51.08
Cc1nccn1C1CCCN(C(=O)c2ccc(N(C)C)nc2)C1 (configuration not stated)	55.7
Cc1ccc2c(c1)C(=O)NCC1(CCN(C(=O)c3ccnn3C)CC1)O2	59.27
CCS(=O)(=O)CCCN1CCSCC1c1ccc(Cl)cc1 (configuration not stated)	52.98

Structure (SMILES)	INHIBITION [%]
COc1ccsc1C(=O)N1CCCC1c1c(C)nn(C)c1OC (configuration not stated)	-11.31
Cc1nnc(NC(=O)NCc2ccc(OC3CCCC3)nc2)s1	12.74
CC(=O)Nc1ccc(/C=C/c2ncc(C(=O)O)s2)cc1	69.71
O=C(c1cccnc1O)N1CCN(Cc2ccccc2F)CC1	-24.15
O=C(NCc1ccccc1)c1nc2c(o1)CN(C(=O)c1cccnc1)C2	36.75
COc1ncccc1CN1C[C@@H]2OCCN(CCN(C)C)[C@@H]2C1	22.18
O=C(NCCCn1cccn1)N1CCCC1c1cccs1 (configuration not stated)	-13.45
CCNCc1ccc(OCc2ccc3c(c2)OCCO3)cc1	12.94
CN1CCOC[C@H]1c1nc(-c2ccc(F)cc2F)c[nH]1	3.55
COc1cc(CN(C)C(=O)NCCC(=O)NC2CCCC2)ccc1SC	49.88
COC(=O)[C@H]1C[C@@H](O)CCN1S(=O)(=O)c1cc(C)c(Cl)cc1C	26.51
CN(C(=O)c1cccc(NCc2cccs2)c1)C(C1CC1)C1CC1	29.41
Cc1ccnc(NC(=O)c2c(C)oc(C)c2C)c1	-18.78
Cc1cccnc1CNC(=O)CC1C(=O)NCCN1CC(C)(C)C (configuration not stated)	-26.52
Cn1ncnc1CNC1CCc2cc(Cl)ccc21 (configuration not stated)	74.44
O=C(NCCCOc1cccnc1)c1cn(CCc2ccccc2)nn1	41.14
Cc1cncc(C(=O)N2CCN(c3cnn(C)c(=O)c3)CC2)c1	41.05
CCc1nn(C)c2[nH]nc(NC(=O)c3cccnc3OCC(C)C)c12	5.94
Nc1ccc(C(=O)N2CCC(Oc3cccc(C(F)(F)F)c3)CC2)cn1	17.2
Cc1ccc(N2CC[C@H]3O[C@@H](C(=O)NCc4ccco4)CC[C@H]32)nn1	4.64
CCC(C)NC(=O)Nc1ccc(CN2CCOC2=O)cc1 (configuration not stated)	-5.28
O=C(O)c1cc2n(n1)CCCN(C(=O)CCc1c[nH]c3ccccc13)C2	6.72

Structure (SMILES)	INHIBITION [%]
Cc1cnn(CC2CCCN2Cc2nnc(C(C)C)o2)c1 (configuration not stated)	-12.82
Cc1ncsc1CCC(=O)NC1CCN(Cc2cccs2)CC1	26.93
COC(=O)C1CCN(C(=O)NCC(C)Cc2cccs2)CC1 (configuration not stated)	55.39
O=C([C@@H]1C[C@H]2[C@H](CCN2Cc2nccs2)O1)N1CCOCC1	-16.93
O=S(=O)(NC1=NCN(CCc2cccs2)CN1)c1ccc(F)cc1	36.15
O=C1NCCN1CCNc1cc(-c2ccccc2)nc2ccnn12	-8.8
COc1ccc(Oc2nccnc2C2CCN(C(C)=O)CC2)cc1	12
CC1CCCCN1C(=O)c1ccn(COc2ccc(F)cc2)n1 (configuration not stated)	-12.84
Cc1ccc2nc(CN3CCCC3c3cccnc3)cc(O)c2c1 (configuration not stated)	50.59
COCC(=O)N1C[C@H]2CN(Cc3csc(C)n3)C(=O)[C@H]2C1	-6.13
Cn1nc(CC(C)(C)C)cc1NC(=O)c1ccc2[nH]nnc2c1	16.95
c1cc(-c2cnccn2)cc(-c2ccn(CCN3CCCC3)n2)c1	6.07
COc1ccc(C[C@@H]2CC[C@H](CN(C)C3CCN(C)CC3)O2)cc1	68.08
Cc1ccc(S(=O)(=O)N2CCC(N3CCCCC3)CC2)cc1C	-25.62
CN(CC(N)=O)S(=O)(=O)c1ccc(F)cc1F	0.44
O=C(CCc1ccccc1)C1CCCN(Cc2cncn2C2CC2)C1 (configuration not stated)	21.67
CCOCCn1c(=O)[nH]c2cc(C(=O)N(C)Cc3nc(C)cs3)ccc21	51.98
O=C(CCCc1cn[nH]c1)N1C[C@@H](CN2CCCCCC2)[C@@H](CO)C1	-5.41
CC(C)CN1CCN(S(=O)(=O)c2cn(C)cn2)[C@H]2CS(=O)(=O)C[C@H]21	15.74
CN(Cc1cnccn1)CC1CCOc2ccccc2C1 (configuration not stated)	20.76
COc1ccccc1C1(CNc2cc(C(=O)N(C)C)ccn2)CC1	33.78
Cc1cc(NC(=O)N2CCOC(C(N)=O)C2)ccc1Br (configuration not stated)	29.89

Structure (SMILES)	INHIBITION [%]
CSC1=Nc2c(cnn2-c2ccc(C)cc2)C2=NCCCN12	44.7
CC(C)NC(=O)N1CCC2(CC(=O)N(c3cccc(C#N)c3)C2)C1 (configuration not stated)	-8.23
Fc1ccc2c(c1)nc1n2[C@@H](CNCc2nccs2)COC1	61.42
CCN(CC1CCCO1)C(=O)Nc1cc(OC)c(OC)cc1C (configuration not stated)	-19.76
c1ccc2oc(N3CCn4c(nnc4C4CC4)C3)nc2c1	-45.42
CCOC(=O)N1CCC(NC(=O)c2cccc(C3CCCNC3)c2)CC1 (configuration not stated)	35.15
Cn1ncnc1CNc1ccccc1C(=O)NC(C)(C)C	-38.42
O=C(c1ccc(S(=O)(=O)N2CCNCC2)cc1)N1CCCC(O)C1 (configuration not stated)	57.4
COc1ccc(C(=O)N2CCOCC2c2[nH]ncc2C)cc1F (configuration not stated)	-53.71
c1ccc(CCN2CCOC(Cn3cccn3)C2)nc1 (configuration not stated)	23.71
Cc1occc1C(=O)N1CCCS1(=O)=O	29.41
COc1cc(CCC(=O)NC(C)(C)C)ccc1OCC(F)(F)F	-1.02
O=C(CCc1cccc(F)c1F)N1CCCC(n2cncn2)C1 (configuration not stated)	-19.35
Cc1ccc(C(=O)N2C[C@H]3CN(Cc4csc(C)n4)C[C@H]3C2)cn1	5.38
CCS(=O)(=O)N1CCc2cc(C(=O)N(C)C)c(NCC3CC3)nc2CC1	27.08
Cn1ccc(C(=O)N2CCC3(CCN3c3ncccn3)C2)n1 (configuration not stated)	53.38
O=c1[nH]c(NCCCO)nc2c1C1(CCCC1)Cc1ccccc1-2	43.82
Cc1nc(CN2CCC(O)(c3ccccc3F)CC2)c2ccccn12	15.55
Cc1ccc(-n2nnc(C(=O)O)c2C)c(C)c1	-2.64
Cc1ccc(CNC(C)c2cc(F)ccc2N2CCN(C)CC2)o1 (configuration not stated)	60.84
Cc1ncsc1C(=O)NC1CCN(CCC(N)=O)CC1	-7.02
CC[C@@H]1N(Cc2ccc(OC)cc2)CCC[C@]12CCC(=O)N2CCOC	25.75

Structure (SMILES)	INHIBITION [%]
CCCc1nc(C(=O)N[C@H]2COC[C@@H]2N2CCN(C)CC2)cs1	-0.83
NCCNS(=O)(=O)Cc1ccc(Br)cc1	50.59
c1cnc2[nH]c(C3CCNCC3)c(CN3CCOCC3)c2c1	26.98
Cc1cc(C)nc(N2CCC(c3ccnc(N(C)C)n3)CC2)n1	-42.91
COc1ccc(N2CCC(N(C)C(=O)C(C)SC)CC2)cc1 (configuration not stated)	27.5
O=C1CC(c2ccccc2)c2sc(C(=O)O)c(-c3ccccc3)c2N1 (configuration not stated)	4.74
Cc1cccc(N(CC(=O)c2ccccc2)C2=NCCCCC2)c1	-17.7
O=S(=O)(NC1=NCN(CCc2cccs2)CN1)c1ccc(Br)cc1	50.67
CC(=O)N1C[C@H]2CC[C@@H](C1)N(S(=O)(=O)c1ccc(F)cc1Cl)C2	-11.81
COCCN1CCc2ccc(=O)n(Cc3csc(C)n3)c2CC1	-80.01
CC(C(=O)NCc1ccnc(OC2CCCC2)c1)n1cncn1 (configuration not stated)	-5.34
COCCN(Cc1cnn(C)c1)C(=O)C1COc2c(cccc2OC)C1 (configuration not stated)	72.05
COC(=O)CC(NC(=O)CCCn1cccn1)c1ccc(Cl)cc1 (configuration not stated)	-18.57
O=C(CO)N1CCCC2(CCN(c3ccsc3)C2=O)C1 (configuration not stated)	55.21
CCN1CC2(CC1=O)CN(C(=O)c1ccsc1)CCN(C(=O)N(C)C)C2 (configuration not stated)	26.44
COc1cccc(CCn2ccnc2-c2cn(C3CCNCC3)nn2)c1	-14.82
CC(C)NC(=O)C1CCc2nnc(CNC(=O)c3cccnc3)n21 (configuration not stated)	37.62
Cc1nc(C)n(Cc2cccc(NC(=O)N(C)CCC(C)O)c2)n1 (configuration not stated)	-3.2
CS(=O)(=O)c1nccn1Cc1ccc(OC(F)F)cc1	-35.45
